ELG1 DNA repair – blocks ELG1-dependent DNA repair in HEK293T cells | HEK293T ELG1-luciferase reporter, luminescence, 16 h; DNA damage induced by 5-fluorouridine | 330,000 tested, 2.3% active | Potency, µM (doses to about 46.1 µM), without a hit: at the highest dose activity change, negative = inhibition, usual class: inhibitors | AID 504467; also: potency is read from the fitted curve at half-maximal effect; nearly all actives have a fitted effect of over 55% in size
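Cells (2,000 per well) received 5-fluorouridine plus test compound or DMSO and were incubated 16 hr at 37 °C, 5% CO2. Luciferase activity was read by luminescence 30 min after ONE-Glo addition; signal suppression marked inhibition of damage-induced ELG1 function.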
HT1080-NT tox – kills 2HG-producing HT-1080-NT fibrosarcoma cells; 360,000 tested, 1.6% active; HT-1080-NT fibrosarcoma viability, CellTiter-Glo ATP luminescence, 48 h; Potency, µM (highest dose often 46.1 µM), inactives show at the top dose activity, negative = less viability, hits mostly cytotoxic; AID 686970;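 also: NT is the 2HG producing partner of a matched IDH1 knockdown line; potency is read from the fitted curve at half-maximal effect; 0% = DMSO-treated cells and -100% = media-only wells without cells; nearly all actives have a fitted effect of over 55% in size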
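Viability by CellTiter-Glo luminescence after 48 h compound exposure at 37C of HT-1080-NT cells (750/well, RPMI, 5% FBS). % activity scaled between DMSO wells and medium-only wells, then curve-fitted and categorized by curve class.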
HT1080 IDH1KD tx – toxicity to HT-1080 IDH1 knockdown cells (counter line) | HT-1080 IDH1 knockdown viability, ATP luminescence, 48 h | Potency, µM (doses to about 46.1 µM), without a hit: top-dose activity, negative = toxicity, actives largely listed as cytotoxic | 360,000 tested, 2% active | AID 686971;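 also: potency is read from the fitted curve at half-maximal effect; 0% = DMSO wells and -100% = cell-free medium wells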
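HT-1080-IDH1KD cells (IDH1 knocked down), 750/well in RPMI with 5% FBS, treated with compound 48 h at 37 degrees C. Viability by CellTiter-Glo luminescence, normalised to DMSO and no-cell wells; concentration-response curves classed.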
TDP1 cell CPT – DT40-hTDP1 cell growth loss with CPT; chicken DT40 Tdp1-/-;hTDP1 cells + 20 nM CPT, ATP luminescence, 48 h; Potency, µM (top dose mostly 46.2 µM), without a hit: at the highest dose activity change, negative = growth inhibition, hits mostly inhibitors; 420,000 tested, 12% active; AID 686979; also: potency is read from the fitted curve at half-maximal effect; nearly all actives have a fitted effect of over 55% in size
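Cell growth measured by CellTiter-Glo luminescence after a minimum 48 h, 37 C compound exposure with 20 nM CPT in Tdp1-knockout DT40 cells stably expressing hTDP1, seeded 400/well; qHTS titration format.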
IL1B secr inh – blocks inflammasome-driven IL-1 beta release; THP-1 LPS/ATP IL-1B secretion, AlphaLISA, 16 h; stronger effect = lower value; activity change, % at 57.5 µM; 360,000 tested, 4.7% active; in the data active = activity change below about -50%; inconclusive = mostly about -30% to -49%
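THP-1 cells pretreated 1 hr with compounds (up to 57.5 uM final), then stimulated with LPS (250 ng/mL final) plus ATP (1.25 mM final); secreted IL-1B measured by AlphaLISA after 16 hr, decreased signal indicating inhibition.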
DT40 TDP1 no CPT – qHTS for Inhibitors of human tyrosyl-DNA phosphodiesterase 1 (TDP1): qHTS in cells in absence of CPT; DT40 Tdp1-/- hTDP1 cells, no CPT, ATP luminescence, 48 h; Potency, µM (highest dose often 46.2 µM), for the others: at the top dose activity change, negative = growth inhibition, hits mostly inhibitors; 420,000 tested, 15% active; AID 686978, 2013; also: potency is read from the fitted curve at half-maximal effect; nearly all actives have a fitted effect of over 55% in size
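Chicken DT40 Tdp1-/- cells stably complemented with human TDP1 were seeded at 400 cells/well with DMSO in place of 20 nM camptothecin. After compound pinning, cells grew at least 48 hr at 37 °C; viability read by CellTiter-Glo luminescence.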
Numbers without * were called inactive; ? = inconclusive; . = not tested or not shown; [ ] = dose if it differs, or a comment. The list is not random: actives were taken first. Their share in the collection is about 19%. Unless noted, calls follow the shape of the dose curve; as a rule, active = well fitted curve in the direction sought with a large enough effect; inconclusive = small, poorly fitted or top-dose-only effect, or another doubt; inactive = no such curve, though single readings can be large; an effect the other way counts as inactive or inconclusive. Unless noted, % is scaled to controls: 0 for no effect and ±100 for the full control effect.

SMILES | ELG1 DNA repair | HT1080-NT tox | HT1080 IDH1KD tx | TDP1 cell CPT | IL1B secr inh | DT40 TDP1 no CPT
CCn1ncc(Br)c1C(=O)Nc1ccn(C23CC4CC(CC(C4)C2)C3)n1 | -0.1% | -15.8% | -19.7% | 20.6µM* | 39.4 | 13µM*
COc1ccc(OC)c(NC(=O)c2c(NCc3ccc(C)o3)sc3c2CCCCC3)c1 | . | . | . | 6.51µM* | . | 7.31µM*
CCCCOc1ccc(C(=O)NCCN2CCC(n3c(=O)[nH]c4ccccc43)CC2)cc1 | . | ? | 16.4µM* | ? | -16.8 | ?
CCCC1(C(=O)OCC)NC(c2ccc(OC)cc2OC)C2C(=O)N(c3ccccc3)C(=O)C21 (stereo not given) | 11.6µM* | -0.8% | 0.1%[9.24 µM] | ? | -0.2 | ?
CCCN(c1ccc(C(C)C)cc1)S(=O)(=O)c1ccc2c(c1)n(C)c(=O)c(=O)n2C | . | . | . | 5.1% | . | -4.7%
N#Cc1cccnc1N1CCN(C(C(=O)NC2CCCC2)c2ccco2)CC1 (stereo not given) | . | 19.9% | 12.9% | -6.1% | -10.1 | ?
COc1cc(N=Nc2c(O)c3ccccc3[nH]c2=O)c(OC)cc1N=Nc1ccccc1 | 4.6% | 1.7% | 6.7% | ? | 24.1 | 13µM*
Cc1ccc2nc(-c3cccc(S(=O)(=O)N4CC(C)OC(C)C4)c3)cn2c1 (stereo not given) | -3.1% | -0.9% | -11.6% | ? | -24.6 | 14.6µM*
COc1ccc(N=C2SC(CC(=O)Nc3cccc(Cl)c3)C(=O)N2Cc2ccco2)cc1 (stereo not given) | ? | ? | 16.4µM* | ? | ? | ?
O=C(NNc1cc(Cl)cc(Cl)c1)c1sccc1Cl | . | -25.7% | -14.6% | ? | . | ?
COc1ccc(C(NC(=O)C2CCN(Cc3ccc(Oc4ccccc4)cc3)CC2)c2ccccc2C)cn1 (stereo not given) | . | 16.4µM* | ? | 20.6µM* | ? | 18.4µM*
CCOc1ccccc1NC(=O)CN(c1ccc(OC)c(OC)c1)S(=O)(=O)c1ccc(C)cc1 | . | -7.0% | -7.2% | ? | -7.0 | ?
COc1ccc(NC(=O)c2sc3nc(N4CCCC4)c4c(c3c2N)CC(C)(C)OC4)c(OC)c1 | 0.0% | -0.8% | -2.5% | ? | ? | -27.6%
CCN(C[C@H]1N[C@@](Cc2ccccc2)(C(=O)OC)[C@H]2C(=O)N(Cc3ccccc3)C(=O)[C@@H]12)S(=O)(=O)c1ccc(C)cc1 | ? | 15.3% | 3.7% | 16.4µM* | -24.6 | 20.6µM*
CN1CCN(c2ccccc2NC(=O)c2ccc(-c3cccc([N+](=O)[O-])c3)o2)CC1 | ? | -16.1% | -18.5% | ? | 0.0 | 14.6µM*
Cc1ccc(C)c(OCCC(=O)Nc2ccc(S(=O)(=O)N3CCCC3)cc2)c1 | -27.9% | ? | ? | -23.4% | -1.8 | ?
O=C(NCc1ccccn1)c1ccc(-c2ccccc2)cc1 | ? | 7.8% | -10.5% | 13.1% | ? | -1.2%
COc1ccc(CC(N)c2csc(NC(=O)Nc3ccccc3C(C)C)n2)cc1 (stereo not given) | . | ? | ? | 8.2µM* | ? | 16.4µM*
CCCn1nnc(NC(=O)c2ccc(-c3cc(Cl)ccc3Cl)o2)n1 | 6.5% | -0.5% | -3.0% | -16.3% | 4.1 | ?
O=C1CCC[C@@H]2CC(N(Cc3cc4ccccc4s3)c3ccccc3)C[C@@H]3CCN1[C@H]23 (stereo not given in full) | . | . | . | 15.2% | . | -1.8%
CCCN1C(=O)/C(=C/c2ccc(C)o2)SC1=Nc1ccc(OCC)cc1 | -1.5% | 12.6% | 7.5% | ? | -9.8 | ?
Cc1ccc(C)c(OCCC(=O)NNC(=O)Cn2nc(C)cc2C)c1 | 1.4% | -4.8% | -6.0% | -7.4% | 9.2 | -21.1%
O=C(Nc1cccc(C(F)(F)F)c1)C1CCN(S(=O)(=O)c2cccc3nsnc23)CC1 | . | . | . | 23.1µM* | . | 23.1µM*
CCN1CCN(C(c2ccccc2Cl)c2sc3nc(-c4ccco4)nn3c2O)CC1 (stereo not given) | . | . | . | -10.0% | . | -16.0%
COc1cccc(CNC(=O)c2c(OC)cc(=O)n3c2CCN(C(=O)C2=C(C)OCCO2)CC3)c1 | . | . | . | 6.6% | . | -3.9%
SMILES | ELG1 DNA repair | HT1080-NT tox | HT1080 IDH1KD tx | TDP1 cell CPT | IL1B secr inh | DT40 TDP1 no CPT
COc1cc(/C=N/NC(=O)Cc2ccc(Br)cc2)cc(OC)c1O | ? | ? | -27.7% | 8.1% | 16.1 | -24.4%
O=C(Nc1ccccc1)C1=C[C@H](c2csc3ccccc23)C[C@H](OCCCCO)O1 | ? | -19.2% | -19.7% | ? | -29.0 | ?
Cc1cc(-c2csc(NC(=O)c3ccc(S(=O)(=O)N(C)C)cc3)n2)c(C)n1-c1ccccc1 | 9.2µM* | 0.4% | -2.1% | ? | 7.1 | 18.4µM*
O=C(N/N=C/c1ccc2c(c1)OCO2)c1cccc2ccccc12 | -12.1% | ? | ? | 2.06µM* | 1.6 | 3.26µM*
COc1cc(NC(=O)CCCNC(=O)c2ccc(Cl)cc2)cc(OC)c1OC | 19.5% | 3.2% | 0.0% | -14.4% | 25.4 | -22.2%
O=C(NC(=S)N1CCCC1)c1ccc(Cl)cc1 | 24.2% | 15.0% | -1.1% | -17.4% | 5.2 | -22.2%
CN(C)c1ncnc2c1ncn2[C@H]1CN(Cc2ccc(-c3ccccc3)cc2)C[C@@H](CO)O1 | . | -0.6% | 2.8% | ? | -5.3 | 14.6µM*
CCOc1ccc(NC(=O)CN(c2ccc(OC)cc2)S(=O)(=O)c2cccs2)cc1 | ? | -11.8% | -10.3% | 3.6% | 1.8 | -0.9%
O=C(Cc1ccccc1)NN=Cc1ccccc1 | . | 18.9% | 11.8% | -13.1% | -9.7 | -20.7%
COCc1c(C(=O)N2CCN(c3ccccc3C)CC2)oc2ccccc12 | ? | -4.9% | 5.8% | 20.6µM* | 6.5 | ?
Cn1c(=O)c2c(SCc3ccccn3)nc(CC(C)(C)C)nc2n(C)c1=O | ? | 4.4% | 8.3% | 20.6µM* | 43.6 | 20.6µM*
O=C(CCl)c1ccc(Cc2ncc(C(F)(F)F)cc2Cl)s1 | 0.6% | -18.8% | -12.5% | 3.26µM* | -103.9* | 5.17µM*
COc1ccc(N2CC(NS(=O)(=O)c3cccs3)CC2=O)cc1OC (stereo not given) | 10.4% | 9.1% | 3.7% | -2.8% | 35.0 | -18.8%
CCN(CC)c1ncnc2c1ncn2[C@H]1CN(Cc2cccnc2)C[C@@H](CO)O1 | . | ? | 2.2% | -22.0% | -56.9* | -8.1%
Cc1c(O)ccc(/C(Cc2ccc3ccccc3n2)=N\N)c1O | ? | -15.6% | ? | 7.31µM* | 0.0 | 10.3µM*
Cc1cc(C)cc(NC(=O)C(=O)NCC2CCCN2S(=O)(=O)c2cccs2)c1 (stereo not given) | -28.1% | 0.7% | -6.1% | 7.31µM* | -4.9 | 10.3µM*

Screening data (PubChem)
